# From PubChem BioAssay AID463173 (ICCB-Longwood Screening Facility, Harvard Medical School, 2010)
# Out of some 52,000 compounds screened, about 1,700 (3.3%) were called active. No stated cut-off is given here; in the data, active means survival mostly below about 52% (no sharp cut-off); inactive means mostly above about 56%. Many of the other results were omitted from the sample, so actives are more common in it than they were.
# System: Wild type
# Experiment: growth inhibition of S. aureus wild type versus tarO mutant, primary screen, teichoic acid synthesis inhibitors, RN4220, OD600 (AID 463173)
# Conditions: S. aureus RN4220 wild type/DeltatarO growth, OD600, 18 h, hits give low values, screened at 18.75 µg/mL (by protocol)
row,Structure (SMILES),survival
1,COc1ccc(NS(=O)(=O)c2ccc3[nH]c4c(c3c2)CCCC4)c(OC)c1,99% (inactive)
2,CCS(=O)(=O)c1oc(-c2ccc(F)cc2)nc1S(=O)(=O)c1ccccc1,-1% (active)
3,CCOC(=O)c1c(NC(=O)COc2ccc(C(C)(C)C)cc2)sc2c1CCCC2,69% (inactive)
4,CCCc1oc(C(=O)O)cc1CN1CCOCC1,117% (inactive)
5,O=C(Nc1ccccc1C(=O)OCc1cc(=O)n2ccsc2n1)c1ccccc1Cl,75% (inactive)
6,CCC1CCCCN1C(=O)CSc1nc(-c2ccc(OC)c(OC)c2)cc(C(F)(F)F)n1 (stereo not given),-15% (active)
7,CCOC(=O)C1CCN(C(=O)CSc2c3c(nc4ccc(Cl)cc24)CCCC3)CC1,56% (inactive)
8,Cc1ccc(NC(=O)c2ccc(Br)cc2)c(C(=O)c2ccccc2)c1,-2% (active)
9,Cc1ccc2c(CC(=O)N(Cc3ccc(N(C)C)cc3)Cc3ccco3)coc2c1C,70% (inactive)
10,CCOC(=O)c1ccccc1NC(=O)Cc1c(C(=O)O)c(C)cn1C,-1% (active)
11,CC(C)CCOc1ccc(Cn2c(=O)oc3ccccc32)cc1,121% (inactive)
12,COC(=O)c1cc2oc3ccccc3c2n1Cc1cccc(C)c1,3% (active)
13,O=C1NC(=O)C(Nc2ccccc2Cl)S1 (stereo not given),108% (inactive)
14,COc1ccc(C2c3c(n(C)c4ccccc34)C(=O)N2CC(=O)Nc2ccccc2Cl)cc1 (stereo not given),135% (inactive)
15,CCOC(=O)c1ccc(NC(=O)CSc2ccc(-c3ccccn3)nn2)cc1,90% (inactive)
16,CN(Cc1ccccc1)C(=O)COc1ccc(S(=O)(=O)N2CCCC2)cc1,121% (inactive)
17,CCc1ccc(-c2nc3c(c(SCc4ccccc4)n2)Cc2c(CO)cnc(C)c2O3)cc1,89% (inactive)
18,CCCN(C(=O)C(C)C)c1nnc(-c2cc(OC)c(OC)c(OC)c2)s1,120% (inactive)
19,Cc1cc(C)cc(NS(=O)(=O)c2ccc3c(c2)NC(=O)C(C)S3)c1 (stereo not given),12% (active)
20,Cc1cccc(OCC(=O)Nc2ccc(C(=O)OCc3cc(=O)n4nc(C5CC5)sc4n3)cc2)c1,-4% (active)
21,COc1cccc(CNC(=O)c2cc(S(=O)(=O)N3CCCCC3)cn2C)c1,-2% (active)
22,Cc1ccc(C)c(N2CCN(C(=O)C3CCN(Cc4nc(-c5cccc(Cl)c5)oc4C)CC3)CC2)c1,3% (active)
23,O=S(=O)(c1ccc2nc(N3CCN(c4cccc(Cl)c4)CC3)ccc2c1)N1CCCCC1,55% (inactive)
24,COc1ccc(CCNc2nc(-c3ccc(Cl)cc3)cc(C(F)(F)F)n2)cc1OC,18% (active)

row,Structure (SMILES),survival
1,CCOc1ccccc1NC(=O)CSc1nc(-c2cccs2)cc(C(F)(F)F)n1,83% (inactive)
2,CC(=O)Nc1c(C)nn(-c2ccccc2)c1N1CCC(C(=O)Nc2cc(F)ccc2F)CC1,63% (inactive)
3,COc1ccccc1NC(=O)c1sc2nc(C)c(C(=O)Nc3ccc(C)cc3C)c(-c3ccccc3Cl)c2c1N,139% (inactive)
4,COc1cc(OC)c(N(C)C(=O)c2cc3c(s2)-c2ccccc2OC3)cc1Cl,73% (inactive)
5,COc1ccc(C2(CNC(=O)C(=O)Nc3ccc(C)c(Cl)c3)CCCC2)cc1OC,83% (inactive)
6,Cc1oc(-c2ccccc2)nc1CSc1nnc(C)n2c1cc1sccc12,83% (inactive)
7,COc1ccc(/C=C/c2noc(-c3ccccc3O)n2)cc1OC,136% (inactive)
8,Cc1ccccc1NC(=O)Cn1c(=O)n(CCCC(=O)NCc2ccc3c(c2)OCO3)c(=O)c2ccccc21,91% (inactive)
9,CCCOc1ccc(CNC(=O)c2ccc(-n3c(C)cc4c3CCC(C)C4)cc2)cc1 (stereo not given),113% (inactive)
10,Cc1ccc2nc(N(CCCN(C)C)C(=O)c3ccco3)sc2c1,72% (inactive)
11,COc1cc(OC)c(Nc2nc3ccccc3nc2-n2nc(C)cc2C)cc1Cl,80% (inactive)
12,Cc1ccc(-n2ncc(C(=O)N3CCN(Cc4ccccc4)CC3)c2C2CCN(C(=O)OC(C)(C)C)CC2)cc1,124% (inactive)
13,Cc1cccc(N2CCN(C(c3ccccc3)c3nnc(-c4ccccc4F)o3)CC2)c1C (stereo not given),43% (inactive)
14,O=C(Nc1ccc2oc(-c3cccnc3)nc2c1)c1ccc(-c2cccc(OC(F)(F)F)c2)o1,80% (inactive)
15,COc1ccc(-c2nc3cc(C(C)C)ccc3o2)cc1NC(=O)COc1ccc(C)cc1C,59% (inactive)
16,COc1ccc(C2=C(C)C(=O)N(Cc3ccc(C(=O)NCc4ccc(C)cc4)cc3)S2(=O)=O)cc1,89% (inactive)
17,CC1CCN(c2oc(-c3cccs3)nc2S(=O)(=O)c2ccccc2)CC1,24% (inactive)
18,CCc1ccccc1NC(c1nnc(-c2cccc(F)c2)o1)c1ccc(F)cc1Cl (stereo not given),86% (inactive)
19,CCOC(=O)c1ccc(NC(=O)Cn2cc(C(=O)c3ccc(CC)cc3)c(=O)c3ccc(C)nc32)cc1,143% (inactive)
20,Cc1ccc(NC(=O)CN2C(=O)C(c3ccccc3)=NC23CCCCC3)cc1C,89% (inactive)
21,O=C1c2[nH]nc(-c3ccc(F)cc3)c2C(c2ccccc2F)N1c1ccccc1 (stereo not given),4% (active)
22,CCC(Sc1nc2ccccc2c2nc(CCc3c(C)n[nH]c3C)nn12)C(=O)Nc1ccccc1F (stereo not given),91% (inactive)
23,COc1ccc(C)cc1Nc1c2c(nc3nc(-c4cccs4)nn13)CCCC2,63% (inactive)
24,Cc1cccc(N2CCN(S(=O)(=O)c3cn(C)c(C)n3)CC2)c1C,-3% (active)

row,Structure (SMILES),survival
1,Cc1ccc(OCc2nc3ccccc3n2Cc2ccccc2Cl)cc1,7% (active)
2,CNS(=O)(=O)c1cn(CC(=O)Nc2ccc(C)cc2C)cc1S(=O)(=O)NC,121% (inactive)
3,CCN(CC)C(=O)Cn1cc(/C=C(\C#N)C(N)=O)c2ccccc21,124% (inactive)
4,CCN(CC)C(=O)CSc1nnc(COc2ccc(Br)cc2)o1,102% (inactive)
5,CCOC(=O)c1ccc(Nc2nc(C)cc(C)n2)cc1,87% (inactive)
6,CCOCCn1ccc2c(OCC(=O)Nc3ccc(C(N)=O)cc3)cccc2c1=O,32% (inactive)
7,COc1ccc(OCC(=O)N2CCN(C(=O)c3ccc(OC)c(OC)c3)CC2)cc1,134% (inactive)
8,CCN(CC)C(=O)Cn1c(=O)sc2ccccc21,105% (inactive)
9,CN1CCc2c(sc3c2C(=O)NC(c2ccc(OC(=O)c4ccc(Cl)cc4)cc2)N3)C1 (stereo not given),75% (inactive)
10,COc1ccccc1Cc1nc2ccccc2nc1SCC(=O)N1CCc2ccccc21,49% (inactive)
11,CCOC(=O)c1c(-c2ccc(C)cc2)csc1NC(=O)c1nc(SC(C)C)ncc1Cl,85% (inactive)
12,N#CCCCn1c(=O)oc2ccccc21,84% (inactive)
13,CCOc1ccccc1NS(=O)(=O)c1cnc(N)nc1,-3% (active)
14,Fc1ccc(C(Nc2ccccc2Cl)c2nnc(-c3ccccc3Cl)o2)cc1 (stereo not given),89% (inactive)
15,CCOC(=O)c1cc(S(=O)(=O)Nc2cc(C)c(Cl)cc2OC)[nH]n1,98% (inactive)
16,CCc1c(CN2CCN(c3cccc(C)c3)C(C)C2)csc1C (stereo not given),94% (inactive)
17,CCc1ccc(OC(C)C(=O)N2CCC(c3nc4ccccc4s3)CC2)cc1 (stereo not given),35% (inactive)
18,CC(C)c1cc(-c2nc(-c3cccc(Cl)c3)no2)n[nH]1,131% (inactive)
19,Cc1ccc(-c2nc(S(=O)(=O)c3ccc(C)cc3)c(N3CCN(c4ccccc4)CC3)o2)cc1,104% (inactive)
20,COc1ccc(NC(=O)C(Cc2ccccc2)n2cccc2)cc1OC (stereo not given),82% (inactive)
21,Cc1ccc(CNC(=O)c2c(Nc3ccccc3C)sc(C(=O)c3ccc(F)cc3)c2N)cc1,-3% (active)
22,CCC(=O)N1CCN(C(=O)CC)C1c1ccccc1,99% (inactive)
23,COc1ccc(N2CCN(CC(O)COc3ccccc3C(C)(C)C)CC2)cc1 (stereo not given),-3% (active)
24,COc1ccc(N(Cc2cccs2)C(=O)c2ccc(OCC(C)C)cc2)cc1,113% (inactive)

row,Structure (SMILES),survival
1,Cc1ccc(C(=O)c2oc3ccccc3c2NC(=O)Cc2ccccc2)cc1,53% (inactive)
2,CCc1ccc(NC(=O)c2ccc(F)c(S(=O)(=O)N(C)C3CCCCC3)c2)cc1,71% (inactive)
3,CCOC(=O)c1ccc2oc(=O)n(Cc3ccccc3)c2c1,68% (inactive)
4,CN(C)c1ccc(CNC(=O)C2CCN(S(=O)(=O)c3cn(C)cn3)CC2)cc1,-2% (active)
5,c1ccc(C(c2nnnn2C2CCCC2)N2CCN(c3ccccc3)CC2)cc1 (stereo not given),108% (inactive)
6,COc1cccc(-c2nc3c(c(SCc4ccccc4)n2)Cc2c(CO)cnc(C)c2O3)c1,101% (inactive)
7,Cc1ccc(NC(=O)CN2C(=O)C(C)(C)c3ccccc32)cc1,77% (inactive)
8,COc1ccc(C)cc1NC(=O)Cn1c(=O)cc(C)c2c(C)nn(C)c21,68% (inactive)
9,COc1ccc2c(c1)CCc1c(C(=O)Nc3c(C)nn(Cc4ccc(Cl)cc4)c3C)noc1-2,64% (inactive)
10,O=C(Nc1cccc2cccnc12)c1cccc2ccccc12,1% (active)
11,COc1ccc(NC(=O)N2CCc3c([nH]c4ccc(OC)cc34)C2c2ccc(OC)cc2)cc1 (stereo not given),93% (inactive)
12,O=c1cc(-c2ccccc2)nc(SCc2nc(-c3ccc(C(F)(F)F)cc3)no2)[nH]1,150% (inactive)
13,O=C(Nc1ccc2[nH]c(=O)c(=O)[nH]c2c1)c1cccc(F)c1,140% (inactive)
14,CC(C)CN(CCCNC(=O)c1cc(=O)[nH]c2ccc(S(=O)(=O)N3CCCCCC3)cc12)CC(C)C,68% (inactive)
15,CCCNC(=O)Cn1ncc2c3ccccc3n(CCC)c2c1=O,133% (inactive)
16,CCOc1ccc(N2CC(NC(=O)CCc3ccccc3)CC2=O)cc1 (stereo not given),78% (inactive)
17,Cc1ccccc1Cn1c(C)c(CNCCCc2ccccc2)c(C(=O)O)c1C,98% (inactive)
18,COc1cc(OC)c(Nc2c3c(nc4nc(-c5cccs5)nn24)CCCC3)cc1Cl,85% (inactive)
19,CCOC(=O)c1cnc(-c2ccccc2)nc1Nc1ccc(C)cc1,111% (inactive)
20,CCOC(=O)c1cnc2ccccc2c1Nc1ccc(N2CCOCC2)cc1,68% (inactive)
21,COc1ccc(OC)c(Nc2nc3ccccc3n3c(C)nnc23)c1,83% (inactive)
22,CCOc1cc(CNC(=O)C2COc3ccccc3C2)cc(OCC)c1OCC (stereo not given),73% (inactive)
23,COc1ccc(-c2noc(CC(=O)N(C)c3cccc(C)c3)n2)cc1,83% (inactive)
